# Assay results: publication PMC4336329 (PLoS ONE, 2015)
# The whole screen tested about 310,000 compounds, of which about 14,000 (4.5%) showed an effect of 50% or more. The effect is printed as a negative number. The sample as a whole holds a higher share of strong results than the screen did.
# Target: human ether-à-go-go-related gene (hERG) potassium channel (human, UniProt Q12809)
# Assay: primary screen, population patch clamp on CHO cells stably expressing hERG; higher = less effect of the substance
# 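Also: peak tail current of the secondary pulse compared with the same well before compound.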
# Sequence of human ether-à-go-go-related gene (hERG) potassium channel (Q12809 whole entry, looked up): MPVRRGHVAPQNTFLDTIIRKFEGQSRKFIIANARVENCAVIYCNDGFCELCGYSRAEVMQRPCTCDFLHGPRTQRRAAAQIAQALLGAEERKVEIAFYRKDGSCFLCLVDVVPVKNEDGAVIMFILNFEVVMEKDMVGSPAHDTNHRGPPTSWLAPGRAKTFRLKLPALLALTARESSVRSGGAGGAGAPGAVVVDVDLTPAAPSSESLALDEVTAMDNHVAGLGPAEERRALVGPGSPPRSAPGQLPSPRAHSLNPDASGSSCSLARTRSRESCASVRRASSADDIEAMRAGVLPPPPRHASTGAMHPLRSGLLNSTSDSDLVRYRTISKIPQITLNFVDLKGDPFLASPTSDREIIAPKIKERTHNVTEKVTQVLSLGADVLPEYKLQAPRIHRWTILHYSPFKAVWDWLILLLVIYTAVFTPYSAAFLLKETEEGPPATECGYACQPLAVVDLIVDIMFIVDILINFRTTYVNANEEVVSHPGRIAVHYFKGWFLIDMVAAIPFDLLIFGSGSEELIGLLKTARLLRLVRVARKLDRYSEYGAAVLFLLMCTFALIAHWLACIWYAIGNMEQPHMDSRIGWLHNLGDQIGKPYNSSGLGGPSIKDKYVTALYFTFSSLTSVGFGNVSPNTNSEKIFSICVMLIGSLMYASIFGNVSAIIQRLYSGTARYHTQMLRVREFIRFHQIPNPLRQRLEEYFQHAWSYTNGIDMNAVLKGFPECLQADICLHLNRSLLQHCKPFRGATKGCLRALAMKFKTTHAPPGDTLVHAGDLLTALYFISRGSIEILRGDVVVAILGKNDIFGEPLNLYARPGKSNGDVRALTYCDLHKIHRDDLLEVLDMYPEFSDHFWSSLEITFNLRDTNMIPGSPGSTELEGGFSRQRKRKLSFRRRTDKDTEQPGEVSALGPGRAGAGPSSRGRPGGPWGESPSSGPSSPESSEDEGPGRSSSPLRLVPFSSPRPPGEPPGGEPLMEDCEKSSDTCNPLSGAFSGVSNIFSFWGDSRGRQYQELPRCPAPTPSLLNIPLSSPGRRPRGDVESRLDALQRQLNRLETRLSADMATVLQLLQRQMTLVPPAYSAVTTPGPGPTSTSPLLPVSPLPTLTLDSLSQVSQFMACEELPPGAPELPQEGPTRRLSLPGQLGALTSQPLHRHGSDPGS
row,Compound,"hERG current change (%, negative = inhibition) at 10uM"
1,CCOc1ccc(C(=O)CCC(=O)N(CC)CC(=O)NCc2cccs2)cc1,-19.9%
2,CCC(Sc1nc2cc3c(cc2c(=O)n1Cc1ccco1)OCO3)C(=O)NCCOC (stereo not drawn),-63.6%
3,NC(=O)Cn1cc(C(=O)C(=O)N2CCOCC2)c2ccccc21,1.6%
4,CC1CC(C)CN(S(=O)(=O)c2ccc(Oc3ccc([N+](=O)[O-])cc3)cc2)C1 (stereo not drawn),-9.72%
5,Cc1cc(OCc2nc3ccccc3s2)ccc1N,-1.17%
6,COc1cccc(/C=C2\SC(=O)N(CC(=O)NCCCn3ccnc3)C2=O)c1,-31.6%
7,CC(Oc1ccc(F)cc1)C(=O)Nc1cc(S(=O)(=O)N2CCOCC2)ccc1N1CCN(C)CC1 (stereo not drawn),-29.9%
8,O=C(C1=C[C@@H](c2ccc3c(c2)OCO3)C[C@@H](OCCCCO)O1)N1CCN(Cc2ccc3c(c2)OCO3)CC1,-65.9%
9,O=C(NC1CCC(=O)N(CCSc2ccccc2)CC1)OCc1ccccc1 (stereo not drawn),-59.2%
10,COc1ccccc1C(=O)O/N=C(/c1ccncc1)c1ccc([N+](=O)[O-])cc1,-67.9%
11,CN1C(=O)c2cccc(NC(=O)CCc3ccccc3)c2C1=O,-19.6%
12,c1cncc(-c2nc(N3CCOCC3)c3ccccc3n2)c1,-17%
13,CN1CCCN(C(c2ccccc2)c2ccc(Cl)cc2)CC1.Cl (stereo not drawn),-73.8%
14,CCOC(=O)C1CCN(C(=O)c2cc(S(=O)(=O)N3CCc4ccccc43)ccc2OC)CC1,-60.3%
15,c1ccc(Cn2c(CN3CCCC3)nc3ccccc32)cc1,-64.6%
16,CN1C2CCC1CC(OC(=O)c1ccc([N+](=O)[O-])cc1)C2 (stereo not drawn),-67.9%
17,O=CN1CCCN(Cc2nc(Cc3ccccc3F)no2)CC1,16.1%
18,CCn1c(CNC(=O)c2ccccc2F)nnc1SCC(=O)NC1CCCCC1C (stereo not drawn),31.8%
19,Nc1nc2ccccc2n1CCOc1ccc(Cl)cc1,-51.1%
20,Cc1ccc(NC(=O)CCN2CCc3ccccc3C2)cc1.Cl,-60.8%
21,COc1ccc(Cc2nc3ccc(C(=O)NCCSC)cc3o2)cc1,6.36%
22,O=C(Nc1ccccc1N1CCOCC1)c1ccc([N+](=O)[O-])o1,-17.9%
23,CC(C)(C)OC(=O)NCCc1nnc(S(=O)(=O)Cc2ccc(Cl)cc2Cl)o1,-5.97%

row,Compound,"hERG current change (%, negative = inhibition) at 10uM"
1,CCCCN(C)C(=O)c1nc2ccccn2c1CN1CCN(C(=O)c2cccs2)CC1,-51.8%
2,Cc1ccc(Cn2c(C(CO)Nc3nc(-c4ccc(Cl)c([N+](=O)[O-])c4)cs3)nc3ccccc32)cc1 (stereo not drawn),7.56%
3,Cc1c(CCOC(=O)C2C3CC4CC(C3)CC2C4)sc[n+]1CC(=O)c1ccc(Br)cc1.[Br-] (stereo not drawn),-31.4%
4,CCN(CC)C(=O)CSc1ccccc1N,13%
5,Cc1nn(-c2ccccc2)c(C)c1C(=O)NCc1ccccc1F,3.78%
6,COc1ccc(C(=O)OCC(=O)c2cc(C)n(CC3CCCO3)c2C)cc1[N+](=O)[O-] (stereo not drawn),-42.9%
7,Fc1cccc(Cc2noc(CN3CCCN(C4Cc5ccccc5C4)CC3)n2)c1,-86.5%
8,CCOC(=O)C1CCC(CNCc2ccccc2C)CC1.Cl (stereo not drawn),-24.4%
9,OCCCc1cn(CC2CCCCC2)nn1,2.61%
10,Br.COc1cccc(C(=O)CSc2nccn2C)c1,24.2%
11,O=C(Cn1cnc2c(oc3nc4c(cc32)CCCC4)c1=O)Nc1cccc(Cl)c1,16.2%
12,Cc1ccc(C)c(SCC(=O)Nc2ccc(C)c(S(=O)(=O)N3CCOCC3)c2)c1,-13.4%
13,O=C(NCc1ccc2c(c1)OCO2)C1CC(=O)N(CCc2ccc(Cl)cc2)C1 (stereo not drawn),-54.1%
14,Cc1ccsc1/C=N/NC(=O)CN1CCN(S(=O)(=O)c2ccc(Br)cc2)CC1,-41.7%
15,CC(C)(C)OC(=O)NCCCC1=CC2=CC(=O)C(C)(OC(=O)c3ccco3)C(=O)C2=CO1 (stereo not drawn),5.99%
16,CC(=NCCO)c1c(O)n(C2CCCCC2)c(=O)[nH]c1=O,-5.36%
17,CCOc1ccc(C(=O)Nc2cc(S(=O)(=O)Nc3ccccc3Cl)ccc2N2CCOCC2)cc1,6.95%
18,CC(C)CCN1CCN(CC(c2ccccc2)c2ccccc2)CC1CCO (stereo not drawn),-82.3%
19,Cc1ccccc1NC(=O)Cn1nc(-c2ccc(Cl)s2)ccc1=O,13.6%
20,O=C1CN(C(=O)c2ccc(Br)o2)C(c2ccccc2)c2cc(Br)ccc2N1 (stereo not drawn),-23.6%
21,N#CC(c1ccc(Cl)nn1)c1c(F)cccc1Cl (stereo not drawn),9.59%
22,Cc1c(CCOC(=O)c2ccccc2)sc[n+]1Cc1ccccc1.[Cl-],-32.7%
23,CCn1c(SCC(=O)N2CCN(c3ccc(F)cc3)CC2)nc2ccccc2c1=O,-45.2%

row,Compound,"hERG current change (%, negative = inhibition) at 10uM"
1,c1ccc(-c2csc3ncnc(N4CCN(Cc5ccc6c(c5)OCO6)CC4)c23)cc1,-57.6%
2,Nc1cc(C(=O)OCC(=O)N2CCOCC2)ccc1Cl,17.8%
3,CC(=O)Nc1cc(C(=O)NCc2ccco2)ccc1Sc1ccc(Cl)cc1,-35.6%
4,Cn1c(SCCS(=O)(=O)c2ccc(Cl)cc2)nnc1-c1ccccc1,-19.3%
5,COc1ccc(NC(=O)CN2CCN(c3c(C)cccc3C)CC2)cc1,-24.4%
6,CCOc1ccc(Cn2c3ccc(OC)cc3c3nc4ccccc4nc32)cc1,15.4%
7,COc1ccc(CN2CCN(CCc3ccccc3)C(CCO)C2)c(Cl)c1OC (stereo not drawn),-60.1%
8,N#Cc1ccc(OCC(O)CS(=O)(=O)c2ccccc2)cc1 (stereo not drawn),-21%
9,Cc1cc(=O)n(C)c(=O)n1CCCNc1ccccc1.O=C(O)C(=O)O,-4.01%
10,COc1ccc(NCc2nn(CC(=O)c3ccc(Br)cc3)c3[n+]2CCCCC3)cc1.[Br-],10.1%
11,Cc1ccc2oc(-c3ccccc3)nc2c1,11.3%
12,CC(C)C(C(=O)NC1CCCCC1)N(CC1CCCO1)C(=O)CNS(=O)(=O)c1ccc(F)cc1 (stereo not drawn),-7.17%
13,Cc1ccc(N/C=C/C(=O)c2ccco2)c(O)c1,8.63%
14,Cc1cccc(NC(=O)CCN2C(=O)c3cccc([N+](=O)[O-])c3C2=O)c1,10.8%
15,C[N+](C)(C)CC(=O)Nc1ccc(Cl)cc1C(=O)c1ccccc1.[Br-],21.4%
16,CC(CCc1ccccc1)OS(N)(=O)=O (stereo not drawn),8.74%
17,CCOc1ccc(CNC(=O)c2ccc(Sc3ccc(C)cc3)c(NC(C)=O)c2)cc1OC,-21.5%
18,COc1ccc(CCNC(=O)c2c(O)c3ccccc3[nH]c2=O)cc1,15.4%
19,COc1ccc(S(=O)(=O)Cc2ccc(C(=O)O)o2)cc1,21.8%
20,Cc1cc(C)nc(/N=C(\N)Nc2ccc(SC(F)F)cc2)n1,-74.7%
21,Cl.O=C(CN1CCN(C(=O)c2cccs2)CC1)NC1CCCCC1,-1.7%
22,O=C(NCCN1CCOCC1)c1cc(Sc2ccc(F)cc2F)nc2ccccc12,-42.8%
23,CC1(c2ccccc2)NC(=O)N(CC(=O)Nc2ccc(Cl)c(S(=O)(=O)N3CCCCC3)c2)C1=O (stereo not drawn),-8.09%

row,Compound,"hERG current change (%, negative = inhibition) at 10uM"
1,CN1CCN(CCC(=O)N/N=C/c2cc([N+](=O)[O-])ccc2O)CC1,1.18%
2,Cc1ccc(N2CC(O)(c3cccs3)[N+]3=C2CCCC3)cc1.[Br-] (stereo not drawn),-32.3%
3,Cc1nc(SCC(=O)N2CCOCC2)c2c(=O)n(C)c(=O)n(C)c2n1,0.699%
4,CCCCN(CC)Cc1ccc(CNC(=O)Nc2ccc(F)cc2)o1,-32.1%
5,Cc1ccc(CN2CCN(c3cccc4[nH]ccc34)CC2)cc1,-60.4%
6,COC(=O)CSc1nnc(-c2cccs2)n1-c1ccc(Cl)cc1,-60.4%
7,Cc1cc(-c2ccc(C)c(S(=O)(=O)NCC3CCN(Cc4cccc(F)c4)CC3)c2)on1,-39.1%
8,CCOC(=O)C1(CCCc2ccccc2)CCN(Cc2ccn[nH]2)CC1,-73%
9,Cc1ccc(OCCCCN2CCc3ccccc3C2)c(C)c1.Cl,-34.1%
10,COc1ccc(-n2c(SCC(=O)Nc3cc(C)on3)nc3c(c2=O)SCC3)cc1,12.1%
11,Cn1ncc(Cl)c1C(=O)NCc1ccc(Cl)cc1,-13.3%
12,Cc1ccc(C)c(S(=O)(=O)N2CCN(CC(=O)NC(=O)NCc3ccccc3)CC2)c1,-9.97%
13,CN(C)S(=O)(=O)c1ccc(N2CCCC2)c(C(=O)NC(c2ccccc2)c2ccccc2)c1,6.73%
14,c1ccc(CCn2nnnc2C(c2cccnc2)N2CCN(c3nc4ccccc4s3)CC2)cc1 (stereo not drawn),-58.7%
15,COc1cc(OC)c(N2CC34C=CC(O3)C(C(=O)O)C4C2=O)cc1Cl (stereo not drawn),4.99%
16,O=[N+]([O-])c1cccc(S(=O)(=O)Nc2ccc(S(=O)(=O)Nc3nccs3)cc2)c1,13.9%
17,COc1ccc(C(CNC(=O)COc2ccc(F)cc2Cl)N2CCCCC2)cc1 (stereo not drawn),-8.7%
18,COc1ccc(CCNC(=O)C2CCCN(c3ncnc4c3nc3n4CCCCC3)C2)c(OC)c1 (stereo not drawn),-42.8%
19,Cc1cccc(C(=O)OCCN2CCOCC2)c1.Cl,12.3%
20,Cc1ccc(S(=O)(=O)N2CCN(c3ncnc4c3cnn4-c3ccccc3)CC2)cc1,14.3%
21,O=C(NC(=S)NCc1ccc(-c2nc3ccccc3s2)cc1)c1ccco1,34%
